The values below come from article PMC5540273 (PLoS ONE, 2017).
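Note: KINOMEscan kinase panel screen.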

This experiment relates to ULK3. Conditions: concentration: 1 μM,replicates: in singlicate; n = 1.
As to `CS(=O)(=O)Nc1ccc(-c2ccnc3[nH]ccc23)cc1` [GSK993273], the “%Inh” value was determined as 95.4%. On to `O=C(NCC1CC1)c1ccc(-c2cc(C(=O)NC3CC3)ccc2F)cc1` [GW810445], for which the “%Inh” value worked out at 3%. Turning to `Cc1cccc2c(-c3ccncc3)c(-c3ccc(F)cc3)nn12.Cl` [GW461487], the “%Inh” value amounted to 1%. On to `Cn1ccc2ncnc(Oc3ccc(NC(=O)Nc4cnn(C(C)(C)C)c4)c(Cl)c3)c21`, for which the “%Inh” value is recorded as 0%. For `Cn1cc(-c2cccc3c(N)c(C(N)=O)nnc23)cn1`, the “%Inh” value is given as 21%. As for `C[C@@H]1CCN(C(=O)N2CCCC2)C[C@@H]1N(C)c1ncnc2[nH]ccc12`, the “%Inh” value is on record as 70%.

`Cl.Nc1n[nH]c2cc(-c3ccccn3)ccc12` [GSK2189892]: the “%Inh” value is 0%.

Turning to `Cl.c1ccc(Oc2ccc(Nc3ccnc4cc(-c5ccc(CN6CCNCC6)o5)ccc34)cc2)nc1` [GW567142], the “%Inh” value is 0%. `CCNCC(Cc1ccccc1)NC(=O)c1cc(Br)c(-c2ccnc3[nH]ccc23)s1.Cl.Cl` (centres unmarked) [GSK1383280]: the “%Inh” value is 8%.

Consider `Cc1ccc(Nc2ccnc(Nc3ccc4c(c3)CS(=O)(=O)C4)n2)cc1O.Cl` [GW579362], for which the “%Inh” value amounted to 99.5%. To `COc1cccc(C2=C(Nc3cccc(Cl)c3)C(=O)NC2=O)c1` [SB-341556] belongs 12%; to `CCN1CCN(CCCC(=O)Nc2n[nH]c3nc(-c4ccc(O)cc4)c(Br)cc23)CC1` [SB-731579], 6%. For `CSc1nccc(-c2c(-c3ccc(F)cc3)ncn2CCCN2CCOCC2)n1.Cl` [SB-217146] the value was 14%; for `COc1cc2nccc(Nc3ccc(Oc4ccccc4)cc3)c2cc1OC.Cl` [GI261656], 0%.
